Test results reported in PubChem BioAssay (NCI).
The panel holds about 79,000 compounds, 15% with a hit somewhere; the sample as a whole holds those more often. Unmarked numbers belong to inactive results. Active and inactive are the calls of the source. No stated cut-off is given here; in the data, active means growth inhibition above about 70%; inactive means the rest.

How the values were obtained:
[1] = NCI Yeast Anticancer Drug Screen. Data for the rad50 strain (AID 155);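 further: 0% = growth of vehicle-only cultures of the same strain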; conditions: S. cerevisiae rad50 strain growth inhibition, active compounds read high
How it was run: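 Relative growth inhibition (compound vs vehicle) was measured in yeast with a defined repair-gene alteration.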

[2] = NCI Yeast Anticancer Drug Screen. Data for the mec2-1 strain (AID 157); conditions: S. cerevisiae mec2-1 strain, active compounds read high
How it was run: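 Readout is yeast growth inhibition, normalised to vehicle-treated controls, in the mec2-1 strain exposed to compound.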

[3] = NCI Yeast Anticancer Drug Screen. Data for the sgs1 mgt1 strain (AID 161);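 further: 0% = growth of cultures given vehicle only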; conditions: S. cerevisiae sgs1 mgt1 strain, active compounds read high
How it was run: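 Growth of a repair-deficient yeast mutant was monitored after compound treatment and expressed as inhibition relative to vehicle-treated cultures.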

[4] = NCI Yeast Anticancer Drug Screen. Data for the cln2 rad14 strain (AID 165);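 further: 0% = growth equal to vehicle treated cultures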; conditions: S. cerevisiae cln2 rad14 strain, active compounds read high
How it was run: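 Relative to vehicle controls, growth inhibition of compound-treated cln2 rad14 yeast was recorded.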

[5] = NCI Yeast Anticancer Drug Screen. Data for the bub3 strain (AID 167); conditions: S. cerevisiae bub3 mutant strain, active compounds read high
How it was run: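 Screening used yeast with an engineered genetic alteration affecting cell cycle control. Compound-exposed cultures were compared with vehicle cultures, and reduced growth was taken as inhibition.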

[6] = NCI Yeast Anticancer Drug Screen. Data for the mlh1 rad18 strain (AID 175); conditions: S. cerevisiae mlh1 rad18 strain growth inhibition, active compounds read high
How it was run: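 Test agents were incubated with a yeast strain of defined genotype (DNA damage repair defect). Inhibition of growth was derived by comparison with vehicle-exposed cultures.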

[7] = at 5.0 µM (retest, dose inferred, filed as 0.5)
[8] = at 50.0 µM (retest, dose inferred, filed as 5.0)

| SMILES | growth inhibition [1, 7] | growth inhibition [1, 8] | growth inhibition ([1]; at 50.0 µM) | growth inhibition [2, 7] [%] | growth inhibition [2, 8] | growth inhibition ([2]; at 50.0 µM) | growth inhibition [3, 7] [%] | growth inhibition [3, 8] | growth inhibition ([3]; at 50.0 µM) | growth inhibition [4, 7] [%] | growth inhibition [4, 8] | growth inhibition ([4]; at 50.0 µM) | growth inhibition [5, 7] [%] | growth inhibition [5, 8] | growth inhibition ([5]; at 50.0 µM) | growth inhibition [6, 7] [%] | growth inhibition [6, 8] | growth inhibition ([6]; at 50.0 µM) |
| --- | --- | --- | --- | --- | --- | --- | --- | --- | --- | --- | --- | --- | --- | --- | --- | --- | --- | --- |
| C=CCc1cc(C(=O)OCC)cc(OC)c1O | 78% (active) | 97% (active) | 5.15% | 22 | 98% (active) | -1.1% | 34 | 91% (active) | 3.9% | 20 | 95% (active) | -23.4% | 19 | 95% (active) | 74% (active) | 44 | 97% (active) | -0.35% |
| O=S1Nc2ccccc2S1 (centres undefined) | 0% | 18% | 58% | -1 | 33% | 85.2% (active) | 2 | 42% | 99.2% (active) | -8 | 37% | 97% (active) | -1 | 77% (active) | 98.7% (active) | -1 | 41% | 96.2% (active) |
| Cc1cc(=O)oc2c3c(ccc12)OC(c1ccc(Br)cc1)CC3=O (centres undefined) | 28% | 24% | 6.65% | 15 | 12% | -7.8% | 19 | 20% | 6.8% | 11 | 27% | -12.8% | 24 | 23% | -3% | 22 | 15% | -6.6% |
| Cn1c2c(c3ccccc31)CCN(CCCN1CCN(c3cccc(Cl)c3)CC1)C2=O | 32% | 32% | 79.2% (active) | 7 | 7% | 54.1% | 22 | 22% | 78.7% (active) | 11 | 11% | 73.8% (active) | 2 | 2% | 80% (active) | 25 | 25% | 71% (active) |
| O=C1C(N=Nc2ccccc2)=C(O)C2C3C=CC(C3)C12 (centres undefined) | 2% | 98% (active) | 98.8% (active) | 0 | 98% (active) | 98.5% (active) | 2 | 95% (active) | 95% (active) | 1 | 98% (active) | 99.3% (active) | 1 | 98% (active) | 98.2% (active) | 17 | 98% (active) | 98.8% (active) |
| CC1CN(CCCN2c3ccccc3Sc3ccc(Cl)cc32)C(C)(C)C1 (centres undefined) | 1% | 99% (active) | 99.7% (active) | 5 | 100% (active) | 99.8% (active) | 17 | 100% (active) | 99.8% (active) | 10 | 99% (active) | 99.3% (active) | 21 | 100% (active) | 99.3% (active) | 9 | 99% (active) | 99.8% (active) |
| CC(C)C1COC(c2ccc3ccccc3c2-c2c(O[Si](C)(C)C(C)(C)C)ccc3ccccc23)=N1 (centres undefined) | 20% | 20% | 93.2% (active) | 14 | 14% | 92% (active) | 12 | 12% | 92.8% (active) | 13 | 13% | 92.7% (active) | 8 | 8% | 91.3% (active) | 4 | 4% | 91.2% (active) |
| C=CC(=O)Nc1ccccc1CC(c1c[nH]c2ccccc12)c1c[nH]c2ccccc12 | 34% | 34% | 85% (active) | 26 | 26% | 73.7% (active) | 34 | 34% | 81.5% (active) | 12 | 12% | 84.3% (active) | 21 | 21% | 74.5% (active) | 27 | 27% | 76.9% (active) |
